Where “and” joins values, the source holds several entries; their conditions need not be identical. Identical values can stand only once. Among all 5,500 compounds or so, about 2,000 (36%) were called active. Another 18% or so got no clear call; they are omitted. No stated cut-off is given here; in the data, active means normalized growth mostly below about 0.91 (no sharp cut-off); inconclusive means no clear call, values can overlap the other calls; inactive means mostly above about 0.92. The list shows a part of the results.
Assay: chemical genetic growth profiling, strain panel (AID 1159580);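 further: tested at 20 µM; growth read once vehicle control cultures reached saturation at 30 °C; 1 = growth at the plate median or of vehicle wells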
Conditions: S. cerevisiae deletion strains, growth OD

Measured: normalized growth

CCCCCc1c2c(cc(O)c1C(=O)O)OC(=O)c1c(cc(OC)cc1C(=O)CCCC)O2
inactive: locus YAL021C, strain ccr4, stronger effect = lower value 0.954 | locus YAL026C, strain drs2, stronger effect = lower value 1.01 | locus YAL030W, strain snc1, stronger effect = lower value 0.993 | locus YBL061C, strain skt5, stronger effect = lower value 0.999 | locus YBR009C, strain hhf1, stronger effect = lower value 1.01 | locus YBR021W, strain FUR4, stronger effect = lower value 1.02 | locus YBR023C, strain chs3, stronger effect = lower value 1 | locus YBR171W, strain sec66, stronger effect = lower value 1 | locus YBR229C, strain ROT2, stronger effect = lower value 0.935 | locus YBR231C, strain swc5, stronger effect = lower value 0.988 | locus YBR279W, strain paf1, stronger effect = lower value 1.01 | locus YCL011C, strain gbp2, stronger effect = lower value 0.997 | locus YCL016C, strain dcc1, stronger effect = lower value 0.994 | locus YCL029C, strain bik1, stronger effect = lower value 0.989 | locus YCL069W, strain vba3, stronger effect = lower value 1.03 | locus YCR088W, strain abp1, stronger effect = lower value 1 | locus YDL005C, strain med2, stronger effect = lower value 0.977 | locus YDL035C, strain GPR1, stronger effect = lower value 0.945 | locus YDL040C, strain nat1, stronger effect = lower value 0.994 | locus YDL074C, strain BRE1, stronger effect = lower value 0.982 | locus YDL101C, strain DUN1, stronger effect = lower value 0.998 | locus YDL185W, strain tfp1, stronger effect = lower value 0.968 | locus YDL192W, strain arf1, stronger effect = lower value 0.968 | locus YDR001C, strain nth1, stronger effect = lower value 1 | locus YDR069C, strain doa4, stronger effect = lower value 0.985 | locus YDR101C, strain arx1, stronger effect = lower value 0.961 | locus YDR137W, strain rgp1, stronger effect = lower value 0.941 | locus YDR150W, strain NUM1, stronger effect = lower value 0.99 | locus YDR159W, strain sac3, stronger effect = lower value 0.994 | locus YDR162C, strain NBP2, stronger effect = lower value 0.955 | locus YDR195W, strain ref2 0.977 | locus YDR297W, strain sur2, stronger effect = lower value 0.995 | locus YDR318W, strain mcm21, stronger effect = lower value 0.99 | locus YDR334W, strain swr1, stronger effect = lower value 1.01 | locus YDR335W, strain msn5, stronger effect = lower value 1 | locus YDR388W, stronger effect = lower value 0.997 | locus YDR392W, strain spt3, stronger effect = lower value 0.988 | locus YDR502C, strain sam2, stronger effect = lower value 1.03 | locus YEL003W, strain gim4, stronger effect = lower value 1.01 | locus YEL037C, strain rad23, stronger effect = lower value 1.01 | locus YEL061C, strain CIN8 (second series), stronger effect = lower value 1.02 | locus YER015W, strain faa2, stronger effect = lower value 1 | locus YER016W, strain bim1, stronger effect = lower value 0.989 | locus YER110C, stronger effect = lower value 0.973 | locus YER111C, strain swi4, stronger effect = lower value 0.995 | locus YER155C, strain BEM2 (second series), stronger effect = lower value 0.998 | locus YER155C, strain BEM2, stronger effect = lower value 1.01 | locus YER167W, strain BCK2, stronger effect = lower value 0.985 | locus YFR010W, strain ubp6, stronger effect = lower value 1 | locus YGL078C, strain dbp3, stronger effect = lower value 0.977 | locus YGL086W, strain mad1, stronger effect = lower value 1 | locus YGL167C, strain pmr1, stronger effect = lower value 0.977 | locus YGL173C, strain kem1, stronger effect = lower value 0.991 | locus YGL227W, strain vid30, stronger effect = lower value 1.03 | locus YGL240W, strain doc1, stronger effect = lower value 0.964 | locus YGL248W, strain PDE1, stronger effect = lower value 0.99 | locus YGL253W, strain hxk2, stronger effect = lower value 1.01 | locus YGR135W, strain pre9, stronger effect = lower value 1.04 | locus YGR252W, strain gcn5, stronger effect = lower value 1.01 | locus YHR013C, strain ard1, stronger effect = lower value 0.989 | locus YHR027C, strain rpn1, stronger effect = lower value 1.01 | locus YHR030C, strain SLT2, stronger effect = lower value 0.961 | locus YHR079C, strain IRE1 (second series), stronger effect = lower value 0.988 | locus YHR079C, strain IRE1, stronger effect = lower value 0.959 | locus YHR094C, strain hxt1, stronger effect = lower value 0.983 | locus YHR129C, strain ARP1, stronger effect = lower value 0.993 | locus YHR142W, strain chs7, stronger effect = lower value 1.02 | locus YHR200W, strain rpn10, stronger effect = lower value 0.987 | locus YIL066C, strain RNR3, stronger effect = lower value 0.978 | locus YIL073C, strain SPO22, stronger effect = lower value 0.97 | locus YIL125W, strain kgd1, stronger effect = lower value 0.991 | locus YIR030C, strain dcg1, stronger effect = lower value 0.986 | locus YJL092W, strain hpr5, stronger effect = lower value 1.01 | locus YJL095W, strain BCK1 (second series), stronger effect = lower value 0.997 | locus YJL095W, strain BCK1, stronger effect = lower value 1.06 and 0.972 | locus YJL115W, strain asf1, stronger effect = lower value 0.982 | locus YJL129C, strain trk1, stronger effect = lower value 1.02 | locus YJL134W, strain LCB3, stronger effect = lower value 0.977 | locus YJL154C, strain vps35, stronger effect = lower value 0.996 | locus YJL164C, strain tpk1, stronger effect = lower value 0.995 | locus YJL166W, strain qcr8, stronger effect = lower value 0.979 | locus YJL168C, strain set2, stronger effect = lower value 0.991 | locus YJL187C, strain SWE1 (second series), stronger effect = lower value 1.01 | locus YJL187C, strain SWE1, stronger effect = lower value 1 | locus YJR043C, strain POL32, stronger effect = lower value 0.941 | locus YJR066W, strain TOR1, stronger effect = lower value 0.961 | locus YJR075W, strain HOC1, stronger effect = lower value 0.993 | locus YKL009W, strain mrt4, stronger effect = lower value 0.971 | locus YKL068W, stronger effect = lower value 0.995 | locus YKL085W, strain MDH1 (second series), stronger effect = lower value 0.995 | locus YKL085W, strain MDH1, stronger effect = lower value 0.995 | locus YKL160W, strain elf1, stronger effect = lower value 1.01 | locus YKR001C, strain vps1, stronger effect = lower value 0.985 | locus YKR026C, strain gcn3, stronger effect = lower value 0.998 | locus YKR091W, strain srl3, stronger effect = lower value 0.997 | locus YLL001W, strain dnm1, stronger effect = lower value 1.01 | locus YLL026W, stronger effect = lower value 0.995 | locus YLL041C, strain sdh2, stronger effect = lower value 0.986 | locus YLR027C, strain aat2, stronger effect = lower value 1.01 | locus YLR039C, strain RIC1, stronger effect = lower value 0.955 | locus YLR058C, strain SHM2, stronger effect = lower value 0.97 | locus YLR102C, strain apc9, stronger effect = lower value 0.979 | locus YLR113W, strain HOG1, stronger effect = lower value 0.929 | locus YLR221C, strain rsa3, stronger effect = lower value 0.99 | locus YLR258W, strain gsy2, stronger effect = lower value 1.01 | locus YLR262C, strain YPT6 (second series), stronger effect = lower value 0.993 | locus YLR262C, strain YPT6, stronger effect = lower value 0.967 | locus YLR268W, strain sec22, stronger effect = lower value 0.972 | locus YLR320W, strain mms22, stronger effect = lower value 0.979 | locus YLR342W, strain FKS1, stronger effect = lower value 0.981 | locus YLR357W, strain rsc2, stronger effect = lower value 0.923 | locus YLR370C, strain arc18, stronger effect = lower value 0.997 | locus YLR371W, strain rom2, stronger effect = lower value 0.981 | locus YLR384C, strain iki3, stronger effect = lower value 0.995 | locus YLR418C, strain cdc73, stronger effect = lower value 1.04 | locus YML016C, strain PPZ1, stronger effect = lower value 0.96 | locus YML032C, strain rad52, stronger effect = lower value 0.996 | locus YML120C, strain ndi1, stronger effect = lower value 0.995 | locus YML124C, strain tub3, stronger effect = lower value 0.995 | locus YMR058W, strain fet3, stronger effect = lower value 0.987 | locus YMR078C, strain ctf18, stronger effect = lower value 0.983 | locus YMR125W, strain sto1, stronger effect = lower value 0.996 | locus YMR129W, stronger effect = lower value 1.01 | locus YMR205C, strain PFK2, stronger effect = lower value 0.992 | locus YMR223W, strain ubp8, stronger effect = lower value 1.01 | locus YMR231W, strain pep5, stronger effect = lower value 0.994 | locus YMR307W, strain GAS1, stronger effect = lower value 1.03 | locus YNL067W, strain RPL9B, stronger effect = lower value 0.999 | locus YNL071W, strain lat1, stronger effect = lower value 1 | locus YNL153C, strain GIM3, stronger effect = lower value 1.02 | locus YNL183C, strain NPR1, stronger effect = lower value 0.937 | locus YNL209W, strain ssb2, stronger effect = lower value 1.01 | locus YNL233W, strain BNI4, stronger effect = lower value 1.03 | locus YNL248C, strain rpa49, stronger effect = lower value 0.993 | locus YNL250W, strain rad50, stronger effect = lower value 0.991 | locus YNL271C, strain bni1, stronger effect = lower value 0.99 | locus YNL298W, strain CLA4, stronger effect = lower value 0.959 | locus YNL307C, strain MCK1, stronger effect = lower value 1 | locus YNL322C, strain KRE1 (second series), stronger effect = lower value 0.998 | locus YNL322C, strain KRE1, stronger effect = lower value 0.986 | locus YNR049C, strain mso1, stronger effect = lower value 0.982 | locus YNR052C, strain pop2, stronger effect = lower value 1.01 | locus YOL012C, strain htz1 1.1 | locus YOL147C, strain pex11, stronger effect = lower value 0.993 | locus YOR001W, strain rrp6, stronger effect = lower value 1 | locus YOR061W, strain CKA2, stronger effect = lower value 0.942 | locus YOR069W, strain VPS5, stronger effect = lower value 0.993 | locus YOR070C, strain gyp1, stronger effect = lower value 0.999 | locus YOR080W, strain dia2, stronger effect = lower value 0.99 | locus YOR083W, strain WHI5, stronger effect = lower value 0.991 | locus YOR106W, strain vam3, stronger effect = lower value 0.995 | locus YOR136W, strain idh2, stronger effect = lower value 1 | locus YOR144C, strain elg1, stronger effect = lower value 0.983 | locus YOR184W, strain ser1, stronger effect = lower value 0.951 | locus YOR231W, strain MKK1, stronger effect = lower value 0.983 | locus YOR265W, strain rbl2, stronger effect = lower value 0.991 | locus YOR270C, strain vph1, stronger effect = lower value 1.02 | locus YOR290C, strain snf2, stronger effect = lower value 1.02 | locus YOR316C, strain cot1, stronger effect = lower value 1 | locus YPL051W, strain arl3, stronger effect = lower value 1 | locus YPL078C, strain atp4, stronger effect = lower value 0.992 | locus YPL106C, strain sse1, stronger effect = lower value 0.951 | locus YPL240C, strain hsp82, stronger effect = lower value 0.998 | locus YPL241C, strain CIN2, stronger effect = lower value 0.991 | locus YPL256C, strain CLN2, stronger effect = lower value 0.989 | locus YPR119W, strain clb2, stronger effect = lower value 1 | locus YPR141C, strain kar3, stronger effect = lower value 0.987 | locus YPR163C, strain tif3, stronger effect = lower value 0.984 | locus YPR167C, strain met16, stronger effect = lower value 1 | strain wtn01, stronger effect = lower value 0.96

Source: PubChem BioAssay AID1159580 (chemical genetic matrix, 2015)
